# This is a sample that favours compounds with a hit; in the whole collection about 11% have one here.
# ALDH1A1 inh = inhibitors of human aldehyde dehydrogenase 1A1 | AID 1030 | Purified ALDH1A1, NADH fluorescence, propionaldehyde substrate | P00352 | hit rate 7.3% among 220,000 | Potency, µM (titrated, usually from 75.3 µM), for inactives: at the highest dose activity, negative = inhibition, usual class: inhibitors;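 further: potency means the concentration at half of the fitted maximal effect; plate controls were no enzyme wells and a reference inhibitor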
# HTT cytoprotect = protects HTT-Q103 PC12 cells, measured by ATP | PC12 HTT-Q103 induced, cytoprotection, ATP luminescence, 40 h | Potency, µM (titrated, usually from 56.4 µM), inactives show cytoprotection (ATP increase), hits mostly activators | hit rate 0.14% among 230,000; active means well fitted curve in the direction sought with a large enough effect; inconclusive means small, poorly fitted or top-dose-only effect, or another doubt; inactive means no such curve, though single readings can be large; an effect the other way counts as inactive or inconclusive; further: potency means the concentration at half of the fitted maximal effect; % of control where 0% means no effect; nearly all actives have a fitted effect of over 45% in size
#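 Readout: ATPlite luminescence (ATP level). Model: stable PC12, inducible Htt exon1 Q103-GFP. Inducer: tebufenozide, 100 nM final. Compounds: dose series. No G418 in medium.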
# HttQ103 aggreg = inhibitors of mutant huntingtin aggregate formation in PC12 cells; PC12 HttQ103-GFP aggregates, Acumen cytometry, 40 h; Potency, µM (highest dose often 46.1 µM), without a hit: at the highest dose activity change, negative = inhibition, actives largely listed as inhibitors; hit rate 1.1% among 220,000; active means well fitted curve in the direction sought with a large enough effect; inconclusive means small, poorly fitted or top-dose-only effect, or another doubt; inactive means no such curve, though single readings can be large; an effect the other way counts as inactive or inconclusive; further: potency means the concentration at half of the fitted maximal effect; on the % scale 0 is the no-effect control and ±100 the full control effect; nearly all actives have a fitted effect of over 60% in size
#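 Compounds (qHTS titration) were added to PC12 cells expressing an ecdysone-driven HTT exon 1 Q103–GFP fusion after induction with 100 nM tebufenozide. Aggregate formation was measured as GFP objects in cell lysates.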
# PNC inhibitor = inhibitors of perinucleolar compartment assembly; hit rate 3.1% among 140,000; PC3M PTB-GFP, PNC prevalence imaging, 16 h; hits give low values; AID 2417; activity change (PNC), negative = inhibition, % at 10 µM;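 active means readout at or below -70, meaning at least 70% loss of cells showing the perinucleolar compartment, a nuclear body marking cancer cells; inconclusive means readout between -30 and a set limit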;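 further: plate controls were DMSO wells for no effect and camptothecin positive control wells for full effect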
#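 Compounds are pinned in duplicate onto adhered PC3M cells stably expressing GFP-tagged PTB and incubated 16 h at 37 C. Cells are then fixed, nuclei stained with Hoechst, and PNC-positive cells counted.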
# GoLoco inh red = blocks human Gai1 binding to RGS12 GoLoco peptide, red readout; P63096; Gai1:RGS12 GoLoco peptide FP, rhodamine, 10 min; Potency, µM (highest dose often 61.6 µM), without a hit: at the highest dose activity, negative = inhibition, usual class: inhibitors; hit rate 0.44% among 230,000; active means well fitted inhibition curve with a large enough effect, not every such curve was filed as active; inactive means no such curve, though single readings can be large or run the other way; further: potency means the concentration at half of the fitted maximal effect; on the % scale 0 is the no-effect control and ±100 the full control effect; nearly all actives have a fitted effect of over 30% in size
# Target sequence (P63096 whole entry, looked up): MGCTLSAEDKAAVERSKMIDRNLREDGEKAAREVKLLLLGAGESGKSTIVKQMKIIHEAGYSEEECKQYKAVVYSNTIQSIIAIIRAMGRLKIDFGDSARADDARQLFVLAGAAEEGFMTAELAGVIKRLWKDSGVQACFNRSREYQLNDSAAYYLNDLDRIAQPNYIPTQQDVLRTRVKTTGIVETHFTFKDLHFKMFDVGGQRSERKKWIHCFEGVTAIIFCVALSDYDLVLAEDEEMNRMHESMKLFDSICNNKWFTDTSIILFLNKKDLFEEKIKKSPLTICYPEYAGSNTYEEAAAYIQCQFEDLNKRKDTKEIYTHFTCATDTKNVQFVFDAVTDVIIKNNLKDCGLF
# HPGD block = inhibitors of human 15-hydroxyprostaglandin dehydrogenase (HPGD); hit rate 4.3% among 150,000; Potency, µM, inactives show top-dose activity change, negative = inhibition, actives largely listed as inhibitors; purified HPGD, NADH fluorescence kinetic, PGE2 substrate; further: potency means the concentration at half of the fitted maximal effect; on the % scale 0 is the no-effect control and ±100 the full control effect
# Target sequence (P15428 whole entry, looked up): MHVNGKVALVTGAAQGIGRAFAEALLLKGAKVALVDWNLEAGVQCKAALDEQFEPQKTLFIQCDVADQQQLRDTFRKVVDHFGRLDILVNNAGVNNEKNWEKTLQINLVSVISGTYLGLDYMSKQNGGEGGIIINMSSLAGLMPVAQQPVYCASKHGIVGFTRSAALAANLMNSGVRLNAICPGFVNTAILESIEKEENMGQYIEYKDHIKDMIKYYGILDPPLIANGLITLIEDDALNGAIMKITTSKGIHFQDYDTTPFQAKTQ
#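 20 nM HPGD preincubated 15 min at room temperature with compound in 50 mM Tris-HCl pH 8, 0.01% Tween 20. Started with 1 mM NAD+ and 30 uM prostaglandin E2; NADH fluorescence (360/450 nm) read 5 times over 30-s intervals, last minus first.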
# Active calls of the source: *; ? = inconclusive; . = no result shown; ! = not confirmed by another sample; [ ] = dose if it differs, or a comment. Unless noted, the call rests on the fitted dose curve; in most records, active means well fitted inhibition curve with a large enough effect (not every such curve was filed as active); inconclusive means small, poorly fitted or top-dose-only effect, or another doubt; inactive means no such curve, though single readings can be large or run the other way.
SMILES,ALDH1A1 inh,HTT cytoprotect,HttQ103 aggreg,PNC inhibitor,GoLoco inh red,HPGD block
CCOC(=O)N1CCN(c2cc(C)c(C(C)=O)cc2F)CC1,?,3%,?,31,0%,-18%
c1ccc(-c2ccc(C3=Nn4c(Cn5nnc6ccccc65)nnc4SC3)cc2)cc1,28µM*,-42%,27%,-6,-12%,18µM*
CC(=O)N1C(O)CC(C)N1c1ccccc1 (stereo not drawn),7%,1%[10 µM],10%,25,12%,-1%
CC1(C)CC(=O)C2=C(C1)OC1=C(C(=O)CC(C)(C)C1)C2c1ccccc1,6%,3%,-7%,11,1%,-3%
O=[N+]([O-])c1ccc(/C([O-])=C(/C(=S)NCc2ccco2)[n+]2ccccc2)cc1,7.9µM*,5%[10 µM],23%,.,-11%,.
Oc1cc(O)c2c(c1)O[C@@H](c1ccc(O)c(O)c1)[C@H](O[C@@]1(c3cc(O)c(O)c(O)c3)Oc3cc(O)cc(O)c3[C@H](O)[C@@H]1O)C2,9%[13.5 µM],-8%[10 µM],.,.,7%[14.2 µM],-14%
O=C(Cc1ccccc1)Nc1cccc(N2C(=O)C=CC2=O)c1,0.71µM*,14%[0.074 µM],?,?,-28%,3.5µM*
CC(Sc1nc2ccccc2s1)C(=O)NC1CCCc2ccccc21 (stereo not drawn),13µM*,6%[10 µM],?,21,10%,-4%
CCOc1ccc(CCNS(=O)(=O)c2cnc[nH]2)cc1OCC,8%,1%,6%,6,2%,3%
COc1ccc(N2C(=O)CC(NNc3nc4ccccc4s3)C2=O)cc1 (stereo not drawn),.,12%[10 µM],8%[9.22 µM],.,-14%,.
CCN(CC)c1ccc(-n2c(C)cc(C=O)c2C)cc1,10µM*,16%[10 µM],-2%,25,-5%,2%
O=C(CN1CCN(c2ncccn2)CC1)Nc1ccccc1-n1cccc1,14µM*,-36%,?,84,-8%,-14%
CC1CC[C@@]2(C(=O)O)CCC3(C)C(=CCC4[C@]5(C)CC(O)C(O)[C@](C)(CO)C5C(O)C[C@@]43C)C2C1C (stereo partly drawn),0%,6%,.,.,0%,-11%
Oc1ccc(O)cc1,-14%,32µM*!,-13%,.,-15%,7.9µM*
CN1CCN(C(=O)c2cc3nc(-c4ccccc4)cc(C(F)(F)F)n3n2)CC1,-5%,5%[0.074 µM],-18%,17,-2%,10µM*
CCN(CC)S(=O)(=O)c1ccc2c(c1)nc(SCn1nnc3ccccc3c1=O)n2CC,10µM*,-25%,0%,29,0%,-16%
CC12CN3CC(C)(CN(C1)C3c1ccc3c(c1)OCO3)C2 (stereo not drawn),-9%,14%[10 µM],14%[9.22 µM],.,13%,.
CCOC(=O)C1=C(C)C(c2ccc(OC)cc2)NC(=O)N1 (stereo not drawn),3%,16%,-21%,.,4%,.
COc1cccc(CN2CCN(Cc3cccc4nonc34)CC2CCO)c1 (stereo not drawn),7%,6%[10 µM],-10%[9.22 µM],.,1%,.
Cc1ccc(NC(=O)c2cc(NC(=O)c3ccco3)ccc2N2CCOCC2)cc1,?,-13%,-14%,6,14%,-14%
COC(=O)C[C@H]1c2ccccc2C2=C(C[C@@H](C)[C@H]3C(=O)NC(=O)[C@@H]23)N1C(=O)OC,-2%[13.5 µM],-5%[10 µM],.,.,-9%[14.2 µM],-13%
O=C(CC(Nc1ccccc1Cl)C(=O)OCC(=O)c1cccs1)c1ccccc1 (stereo not drawn),25µM*,-24%,0%,-13,3%,-20%
CC(=O)Oc1cc2cccc(OC(C)=O)c(=O)c2c(OC(C)=O)c1OC(C)=O,4µM*,-57%,10%,.,-6%,.
COc1cc(N[C@@H](C)CCCN)c2ncccc2c1,?,-25%[40.3 µM],-18%[20.6 µM],.,-16%[21.6 µM],-3%
CCOc1cc(CNc2ccc3c(c2)OCCO3)cc(Br)c1OCC,?,-90%,-5%,-83*,-10%,-18%
SMILES,ALDH1A1 inh,HTT cytoprotect,HttQ103 aggreg,PNC inhibitor,GoLoco inh red,HPGD block
Cc1cccc(-c2c3c(=O)n(C)c(=O)n(C)c3cn2CC2CCCO2)c1 (stereo not drawn),20µM*,-22%,0%,19,-9%,-21%
O=C(Oc1ccc(C(=S)N2CCCCC2)cc1)c1ccccc1,11µM*,-20%[10 µM],-14%[9.22 µM],.,10%,.
Cc1cc(C)c[n+](-c2[nH]c(=O)sc2/C=N/NC([S-])=Nc2ccccc2)c1,?,0%[10 µM],-4%,9,-11%,28µM*
Cc1cc2cc(CN(Cc3cccs3)S(=O)(=O)c3ccc4c(c3)OCCO4)c(=O)[nH]c2cc1C,0%,4%[10 µM],-17%,?,6%,-10%
O=C(Nc1ccc2ccccc2c1)NC1CCS(=O)(=O)C1 (stereo not drawn),10%,13%[10 µM],5%[9.22 µM],.,10%,.
CCCC(=O)Nc1sc2c(c1C#N)CCCC2,?,-23%,-11%,?,5%,-15%
COc1cccc(C2CC(c3cccc(Br)c3)n3nc(N)nc3N2)c1 (stereo not drawn),-4%,-9%[10 µM],12%,-26,-1%,-13%
CC(=O)CSc1nnc2c3ccccc3nc(C(C)(C)C)n12,3.5µM*,-67%,-2%,.,21%,.
O=C(CCNS(=O)(=O)c1ccc2c(c1)CCC(=O)N2)NCc1ccc2c(c1)OCO2,9%,-22%,-16%,10,8%,-6%
O=C(CSCc1nc2ccccc2[nH]1)N1CCN(c2cccc(Cl)c2)CC1,-8%,-32%,25µM*,8,5%,-1%
O=C1c2ccccc2-c2ccc(NC(=O)[C@H]3CCCC[C@@H]3C(=O)O)cc21,?,-3%[10 µM],.,.,-3%[14.2 µM],-12%
COc1ccc(OCCC(=O)N2CCCCC2)cc1,1%,-9%,-7%,3,-1%,16µM*
O=C(c1ccc2c(=O)n(C3CCCC3)c(=S)[nH]c2c1)N1CCCCCC1,?,-20%,27%,.,3%,.
Cc1cccc(N=Nc2c(C)[nH]n(C(N)=S)c2=O)c1C,18µM*,-27%,-8%,.,9%,.
CCC(C)C1NC(=O)C(Cc2ccc(O)cc2)NC(=O)C(N)CSSCC(C(=O)N2CCCC2C(=O)NC(CC(C)C)C(=O)NCC(N)=O)NC(=O)C(CC(N)=O)NC(=O)C(CCC(N)=O)NC1=O (stereo not drawn),.,8%,1%,.,.,.
CCCCCn1c(SCC#N)nc2cc(C(=O)NCC3CCCO3)ccc2c1=O (stereo not drawn),2%,-18%,-15%,?,-1%,2.5µM*
O=C(O)CSc1nnnn1C1CCCCC1,-5%,21%[10 µM],9%[9.22 µM],.,-7%,.
CCOC(=O)c1c(C)c(C(=O)N2CCc3ccccc3C2)c(C)n1CC,?,2%,-7%,21,-9%,4.5µM*
O=c1oc2c3c4c(cc2s1)CCCN4CCC3,25µM*,9%,-1%[9.22 µM],8,-30%,22µM*
CC(=O)c1cccc(NC(=S)NCCC2=CCCCC2)c1,?,4%[10 µM],?,-22,2%,-28%

# Bioassay records deposited in PubChem BioAssay by National Center for Advancing Translational Sciences (NCATS).
